In the supplement of paper PMC4206461:
A number with no mark means an inactive call.

System: Pseudomonas aeruginosa PA14 dppBCDF deletion mutant
Assay: respiration area under curve with compound as sole nitrogen source, 24 h (OmniLog AUC (arbitrary units)); higher = more respiration / better utilisation as nitrogen source, active = 2000 or more; extreme values may be limits of the assay
Procedure: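 Biolog Phenotype MicroArray plates PM6-PM8: each di/tripeptide is the sole nitrogen source. Tetrazolium reduction was read in the OmniLog every 15 min for 24 h at 37°C and summarised as area under the respiration curve (arbitrary units). Values below 2000 count as no respiration. Strain is the dipeptide ABC transporter deletion mutant.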

Row | SMILES | respiration area under curve
1 | NCC(=O)NCC(=O)O (plate: PM6) | 98.5
2 | NC(N)=NCCC[C@H](N)C(=O)N[C@@H](CC(=O)O)C(=O)O (plate: PM6) | 7880 (active)
3 | CC(C)C[C@H](N)C(=O)N[C@@H](CC(N)=O)C(=O)O (plate: PM8) | 10700 (active)
4 | CC[C@H](C)[C@H](N)C(=O)N[C@@H](CO)C(=O)O (plate: PM6) | 156
5 | N[C@@H](CC(=O)O)C(=O)N[C@@H](CCC(=O)O)C(=O)O (plate: PM6) | 0
6 | C[C@H](N)C(=O)N[C@@H](Cc1c[nH]c2ccccc12)C(=O)O (plate: PM6) | 3230 (active)
7 | C[C@@H](O)[C@H](N)C(=O)N[C@@H](Cc1ccccc1)C(=O)O (plate: PM8) | 274
8 | CC(C)C[C@H](NC(=O)[C@@H](C)N)C(=O)O (plate: PM8) | 0
9 | NCC(=O)N[C@H](CO)C(=O)O (plate: PM8) | 0
10 | NC(=O)CC[C@H](NC(=O)[C@@H](N)CCC(N)=O)C(=O)O (plate: PM6) | 4130 (active)
11 | CC(C)C[C@H](N)C(=O)N[C@@H](C)C(=O)O (plate: PM6) | 7270 (active)
12 | CC[C@H](C)[C@H](N)C(=O)N[C@H](C(=O)O)[C@@H](C)CC (plate: PM6) | 0
13 | CC(C)C[C@H](NC(=O)[C@@H](N)Cc1ccc(O)cc1)C(=O)O (plate: PM7) | 5310 (active)
14 | CC[C@H](C)[C@H](N)C(=O)N[C@@H](CCC(N)=O)C(=O)O (plate: PM6) | 873
15 | N[C@@H](Cc1ccccc1)C(=O)N[C@@H](CCC(=O)O)C(=O)O (plate: PM8) | 0
16 | N[C@@H](CO)C(=O)NCC(=O)O (plate: PM7) | 1360
17 | CSCC[C@H](N)C(=O)N[C@@H](CC(=O)O)C(=O)O (plate: PM7) | 1590
18 | CC(C)[C@H](N)C(=O)N[C@H](C(=O)O)C(C)C (plate: PM7) | 1580
19 | CSCC[C@H](NC(=O)[C@@H](N)CCCN=C(N)N)C(=O)O (plate: PM6) | 9400 (active)
20 | C[C@H](NC(=O)CCN)C(=O)O (plate: PM8) | 0

Row | SMILES | respiration area under curve
21 | CC(C)C[C@H](NC(=O)[C@@H](N)[C@@H](C)O)C(=O)O (plate: PM7) | 1070
22 | C[C@H](NC(=O)[C@@H](N)CO)C(=O)O (plate: PM7) | 2670 (active)
23 | CC(C)[C@H](NC(=O)[C@@H](N)Cc1ccccc1)C(=O)O (plate: PM8) | 3510 (active)
24 | C[C@H](N)C(=O)N[C@@H](Cc1ccccc1)C(=O)O (plate: PM6) | 5070 (active)
25 | CC(C)[C@H](NC(=O)CN)C(=O)O (plate: PM6) | 124
26 | N[C@@H](Cc1ccccc1)C(=O)NCC(=O)NCC(=O)O (plate: PM8) | 1300
27 | NCC(=O)N[C@@H](CC(N)=O)C(=O)O (plate: PM8) | 13800 (active)
28 | CSCC[C@H](NC(=O)[C@H](C)N)C(=O)O (plate: PM8) | 2300 (active)
29 | C[C@H](N)C(=O)N[C@@H](C)C(=O)N[C@@H](C)C(=O)O (plate: PM8) | 6480 (active)
30 | N[C@@H](Cc1ccccc1)C(=O)N1CCC[C@H]1C(=O)O (plate: PM7) | 1.5
31 | C[C@H](O)[C@@H](NC(=O)CN)C(=O)O (plate: PM8) | 0
32 | CC(C)[C@H](N)C(=O)N[C@@H](CC(=O)O)C(=O)O (plate: PM7) | 18
33 | CC(C)[C@H](N)C(=O)N[C@@H](CCC(=O)O)C(=O)O (plate: PM8) | 0
34 | NCC(=O)N1CCC[C@H]1C(=O)O (plate: PM6) | 0
35 | C[C@H](N)C(=O)N[C@@H](CO)C(=O)O (plate: PM6) | 6740 (active)
36 | CC[C@H](C)[C@H](N)C(=O)N[C@@H](Cc1c[nH]c2ccccc12)C(=O)O (plate: PM6) | 76.8
37 | CC(C)C(N)C(=O)NC(CO)C(=O)O (stereo not given) (plate: PM8) | 844
38 | CSCC[C@H](N)C(=O)N[C@H](C(=O)O)[C@@H](C)O (plate: PM8) | 211
39 | CC(C)C[C@H](N)C(=O)N[C@@H](Cc1ccccc1)C(=O)O (plate: PM6) | 3930 (active)
40 | NC(=O)C[C@H](NC(=O)[C@@H](N)CO)C(=O)O (plate: PM8) | 10400 (active)
